Only a selection was taken, and hits are over-represented in it overall.
Methyltransferases = Primary Screen for Target Class Profiling of Small Molecule Inhibitors of Methyltransferases | purified enzyme, MTase-Glo SAH luminescence; stronger effect = lower value | hit rate 3.9% among 25,000 | calls only at 40 µM | AID 1745853, 2022; call rule not given here
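Each enzyme was assayed with SAM and its substrate. SAH formation detected by MTase-Glo luminescence; single-point 40 uM screen[…].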
Starred values were filed as active, the others as inactive; i = inactive; + = active, no number; ! = not confirmed by another sample. % is scaled to controls: 0 for no effect and ±100 for the full control effect.

SMILES	Methyltransferases
COc1ccccc1CNC(=O)c1ccc2c(=O)nc3c(-c4cccc(F)c4)n[nH]n3c2c1	i
CC(C)c1cc2n(n1)CC(C)(C(=O)NC1CCCCCC1)N(Cc1ccccc1Cl)C2=O (configuration not stated)	i
COc1cccc(NC(=O)Cn2c(=O)oc3cc(S(=O)(=O)N4CCC(C)CC4)ccc32)c1	i
COc1ccccc1CNC(=O)C1(C)Cn2c(cc3ccccc32)C(=O)N1Cc1cccs1 (configuration not stated)	i
COc1ccc(OC)c(-c2ccc(NC(=O)c3ccncc3F)cc2)c1	i
CCc1ccc(CNC(=O)CNC(=O)C2(C)Cn3c(cc4ccccc43)C(=O)N2C)cc1 (configuration not stated)	i
C=C1C(=O)OC2C1CCC1(C)C(O)CCC(=C)C21 (configuration not stated)	+
O=C(CCCc1nnc2n3nc(-c4ccccc4)nc3c3ccccc3n12)N1CCN(C2CCCCC2)CC1	i
Cc1ccc(Cn2nc3n(C(C)C)c(=O)c4ccc(C(=O)NCC(C)C)cc4n3c2=O)cc1	i
O=C(c1ccc(Cl)cc1)N1CCN(c2ccnc3cc(Cl)ccc23)CC1	+
C=C1C(=O)O[C@H]2CC(=C)[C@H]3CC[C@@](C)(O)[C@@H]3CC12 (some centres not stated)	+
CCCn1c(=O)c2ccccc2n2c(SCc3cccc(F)c3)nnc12	i
Cc1ccc(CN2C(=O)c3cc4oc(C)cc4n3CC2(C)C(=O)NC2CCCCCC2)cc1 (configuration not stated)	i
Cc1ccc(NC(=O)N2CCN(c3nc(N)nc4sc(-c5cccnc5)nc34)CC2)cc1	i
CC1(C(=O)NC2CCCC2)Cn2c(ccc2-c2ccco2)C(=O)N1c1ccc2c(c1)OCCO2 (configuration not stated)	i
N#C/C(=C\c1ccc(O)c(O)c1)C(=O)NCCCNC(=O)/C(C#N)=C/c1ccc(O)c(O)c1	+!
CC(C)OCCCn1c(=O)c2ccccc2n2c(CCC(=O)Nc3ccc(F)cc3)nnc12	i
O=C(NCCc1ccc(Cl)cc1)c1ccc2c(=O)[nH]c3c(C(=O)NC4CCCC4)sc(=S)n3c2c1	+
COc1cc(C2Oc3c(OC)cc(/C=C/C(=O)OC4CC(O)(C(=O)O)CC(O)C4O)cc3C2CO)ccc1O (configuration not stated)	+
Cc1ccc(-c2nnn3c2nc(NCCc2c[nH]c4ccccc24)c2ccccc23)cc1	i
COc1ccc(OC)c2c1cc1n2CC(C)(C(=O)NC2CCCCCC2)N(Cc2cccnc2)C1=O (configuration not stated)	i
O=C(O)Cc1c(-c2ccccc2)c2cc(Br)ccc2[nH]c1=O	i
CCOC(=O)c1cc2n(n1)CC(C)(C(=O)NCCCOC)N(c1cc(C)cc(C)c1)C2=O (configuration not stated)	i
COc1cccc(OC)c1-c1cc(C(=O)N[C@@H](CC(C)C)C(=O)O)nn1-c1ccnc2cc(Cl)ccc12	i
COC1OC(=O)C2=C1C1(C)CCCC(C)(C)C1CC2O (configuration not stated)	i
SMILES	Methyltransferases
COCCCNC(=O)C1(C)Cn2nc(-c3ccccc3)cc2C(=O)N1Cc1cccc(OC)c1 (configuration not stated)	i
O=C(CCc1nnc2n(Cc3ccc(Cl)cc3)c(=O)c3ccccc3n12)N1CCc2ccccc2C1	i
O=C(CSc1nnc2n(Cc3ccc(F)cc3)c(=O)c3ccccc3n12)Nc1ccc(Cl)cc1	i
CC1CCCCN1S(=O)(=O)c1ccc(NC(=O)CN2C(=O)c3ccccc3S2(=O)=O)cc1 (configuration not stated)	i
C[C@@H]1CC[C@]2(C(=O)O[C@@H]3O[C@H](CO)[C@@H](O)[C@H](O)[C@H]3O)CC[C@]3(C)C(=CCC4[C@@]5(C)C[C@@H](O)[C@H](O)C(C)(C)C5CC[C@]43C)C2[C@]1(C)O (some centres not stated)	i
COc1ccccc1CNC(=O)C1(C)Cn2nc(-c3ccccc3)cc2C(=O)N1c1ccc(C(C)C)cc1 (configuration not stated)	i
O=C(CCc1nnc2n(Cc3ccc(F)cc3)c(=O)c3ccccc3n12)N1CCN(c2ccc(F)cc2)CC1	i
CC(C)CNC(=O)c1ccc2c(=O)n(Cc3ccccc3)c3nn(Cc4ccc(F)cc4)c(=O)n3c2c1	i
CC1(C(=O)NC2CCCCC2)Cn2c(cc3sccc32)C(=O)N1Cc1ccc2c(c1)OCO2 (configuration not stated)	i
CCc1ccc(S(=O)(=O)c2nnn3c2nc(NCc2cccc(OC)c2)c2ccccc23)cc1	i
Fc1ccc(CNc2nc3c(-c4ccccc4)nnn3c3ccccc23)cc1	i
COc1ccc(OC)c2c1cc1n2CC(C)(C(=O)NC2CCCCC2)N(C(C)c2ccccc2)C1=O (configuration not stated)	i
Cc1ccccc1CN1C(=O)c2cc(-c3ccco3)nn2CC1(C)C(=O)NC1CCCCCC1 (configuration not stated)	i
CC(=O)Nc1ccc(N2C(=O)c3ccc(-c4ccco4)n3CC2(C)C(=O)NCc2ccc(Cl)cc2)cc1 (configuration not stated)	i
COc1cc(OC)cc(C(=O)NCC2CCCN(Cc3cc4ccccc4o3)C2)c1 (configuration not stated)	i
O=C(O)c1ccc2c(c1)C1C=CCC1C(c1ccc(Cl)cc1)N2 (configuration not stated)	+
CCOC(=O)c1cc2n(n1)CC(C)(C(=O)NC1CCC(C)CC1)N(c1ccc(C)c(C)c1)C2=O (configuration not stated)	i
CC1(C(=O)NC2CCCCCC2)Cc2ccccc2C(=O)N1C1CCCCCC1 (configuration not stated)	i
COc1ccccc1Nc1ncc2c(n1)CN(C(=O)c1ccnn1C)CCN2	i
Nc1ccc(-c2ccc3ncc4ccc(=O)n(-c5cccc(C(F)(F)F)c5)c4c3c2)cn1	+
O=C(CCc1nnc2n(Cc3ccc(Cl)cc3)c(=O)c3ccccc3n12)NCCCN1CCOCC1	i
COCCN1C(=O)c2cc(-c3ccc(OC)c(OC)c3)nn2CC1(C)C(=O)NC1CCCCC1 (configuration not stated)	i
CN(C)S(=O)(=O)N1CCc2c(nc3cc(-c4ccccc4)[nH]n3c2=O)C1	i
CC(C)C(=O)OC[C@H]1O[C@H](O[C@H]2O[C@H](CO)[C@@H](O)[C@H](O)[C@H]2O)[C@H](O)[C@@H](O)[C@@H]1O	i
CC(C)n1nc(-c2ccc3oc(N)nc3c2)c2c(N)ncnc21	i
SMILES	Methyltransferases
Cc1nn(-c2ccccc2)c2c1C(C)N(C1CCN([S+](=O)([O-])c3c(C)noc3C)C1)C2=O (configuration not stated)	i
CC1(C(=O)NC2CCCC2)Cn2c(cc3ccccc32)C(=O)N1C1CCN(Cc2ccccc2)CC1 (configuration not stated)	i
CCN(CCCNC(=O)CCc1nnc2n(CC(C)C)c(=O)c3ccccc3n12)c1cccc(C)c1	i
O=C(CSc1nnc2n(Cc3ccc(F)cc3)c(=O)c3ccccc3n12)NC1CCCCC1	i
COc1ccc(-c2cc3n(n2)CC(C)(C(=O)NCc2ccccc2OC)N(Cc2ccccc2OC)C3=O)cc1 (configuration not stated)	i
CC1CCC(NC(=O)C2(C)Cn3c(ccc3-c3ccco3)C(=O)N2CCc2ccc(Cl)cc2)CC1 (configuration not stated)	i
O=C(CCC(=O)n1ncc2ccc(Cl)cc21)N1CCN(c2ccccc2)CC1	i

Screening data as filed in PubChem.
